Results taken from PubChem BioAssay AID1159580 (chemical genetic matrix, 2015).
Values joined by “and” are separate entries in the source; they are usually repeats but may differ in a detail not shown here. Identical values can stand only once. Out of some 5,500 compounds screened, about 2,000 (36%) were called active. Not shown: some 18% with an inconclusive outcome. Rule as the data show it: active = normalized growth mostly below about 0.91 (no sharp cut-off); inconclusive = no clear call, values can overlap the other calls; inactive = mostly above about 0.92. Some of the results follow.

Test: chemical genetic growth profiling, strain panel (AID 1159580);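 also: tested at 20 µM; growth read once vehicle control cultures reached saturation at 30 °C; 1 = growth at the plate median or of vehicle wells; lower values mean less growth of the strain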
Details: S. cerevisiae deletion strains, growth OD

Measured: normalized growth

CC(=O)OC1CCC2(C)C3CC(=O)C4(C)C(CC5OC6(CCC(C)CO6)[C@@H](C)C54)C3CC[C@H]2C1 (stereo not given in full)
inactive: locus YAL013W, strain DEP1, stronger effect = lower value 0.982 | locus YAL021C, strain ccr4, stronger effect = lower value 0.987 | locus YAL026C, strain drs2, stronger effect = lower value 0.991 | locus YAL030W, strain snc1, stronger effect = lower value 0.981 | locus YBL061C, strain skt5, stronger effect = lower value 0.982 | locus YBR009C, strain hhf1, stronger effect = lower value 0.991 | locus YBR021W, strain FUR4, stronger effect = lower value 1.07 | locus YBR023C, strain chs3, stronger effect = lower value 0.994 | locus YBR171W, strain sec66, stronger effect = lower value 0.984 | locus YBR229C, strain ROT2, stronger effect = lower value 0.99 | locus YBR231C, strain swc5, stronger effect = lower value 1.01 | locus YBR279W, strain paf1, stronger effect = lower value 0.987 | locus YCL011C, strain gbp2, stronger effect = lower value 0.979 | locus YCL016C, strain dcc1, stronger effect = lower value 0.98 | locus YCL029C, strain bik1, stronger effect = lower value 0.963 | locus YCL069W, strain vba3, stronger effect = lower value 1.01 | locus YCR088W, strain abp1, stronger effect = lower value 0.994 | locus YDL005C, strain med2, stronger effect = lower value 0.975 | locus YDL035C, strain GPR1, stronger effect = lower value 1.01 | locus YDL040C, strain nat1, stronger effect = lower value 0.99 | locus YDL074C, strain BRE1, stronger effect = lower value 0.983 | locus YDL101C, strain DUN1, stronger effect = lower value 0.992 | locus YDL185W, strain tfp1, stronger effect = lower value 0.952 | locus YDL192W, strain arf1, stronger effect = lower value 0.986 | locus YDR001C, strain nth1, stronger effect = lower value 0.988 | locus YDR069C, strain doa4, stronger effect = lower value 0.968 | locus YDR101C, strain arx1, stronger effect = lower value 1 | locus YDR137W, strain rgp1, stronger effect = lower value 0.973 | locus YDR159W, strain sac3, stronger effect = lower value 1.03 | locus YDR162C, strain NBP2, stronger effect = lower value 0.972 | locus YDR195W, strain ref2 0.942 | locus YDR297W, strain sur2, stronger effect = lower value 0.978 | locus YDR318W, strain mcm21, stronger effect = lower value 0.996 | locus YDR334W, strain swr1, stronger effect = lower value 0.985 | locus YDR335W, strain msn5, stronger effect = lower value 0.978 | locus YDR388W, stronger effect = lower value 0.978 | locus YDR392W, strain spt3, stronger effect = lower value 1.01 | locus YDR502C, strain sam2, stronger effect = lower value 0.971 | locus YEL003W, strain gim4, stronger effect = lower value 0.986 | locus YEL037C, strain rad23, stronger effect = lower value 0.998 | locus YEL061C, strain CIN8 (second series), stronger effect = lower value 0.999 | locus YER015W, strain faa2, stronger effect = lower value 0.988 | locus YER016W, strain bim1, stronger effect = lower value 0.96 | locus YER110C, stronger effect = lower value 0.97 | locus YER111C, strain swi4, stronger effect = lower value 0.995 | locus YER155C, strain BEM2 (second series), stronger effect = lower value 0.999 | locus YER155C, strain BEM2, stronger effect = lower value 1.01 | locus YER167W, strain BCK2, stronger effect = lower value 1.01 | locus YFR010W, strain ubp6, stronger effect = lower value 1 | locus YGL078C, strain dbp3, stronger effect = lower value 0.988 | locus YGL086W, strain mad1, stronger effect = lower value 0.993 | locus YGL167C, strain pmr1, stronger effect = lower value 0.99 | locus YGL173C, strain kem1, stronger effect = lower value 1.01 | locus YGL227W, strain vid30, stronger effect = lower value 0.974 | locus YGL240W, strain doc1, stronger effect = lower value 0.98 | locus YGL248W, strain PDE1, stronger effect = lower value 0.991 | locus YGL253W, strain hxk2, stronger effect = lower value 0.976 | locus YGR078C, strain PAC10, stronger effect = lower value 0.986 | locus YGR135W, strain pre9, stronger effect = lower value 0.977 | locus YGR252W, strain gcn5, stronger effect = lower value 0.986 | locus YHR013C, strain ard1, stronger effect = lower value 0.957 | locus YHR027C, strain rpn1, stronger effect = lower value 0.982 | locus YHR030C, strain SLT2, stronger effect = lower value 0.977 | locus YHR079C, strain IRE1 (second series), stronger effect = lower value 0.987 | locus YHR079C, strain IRE1, stronger effect = lower value 1.01 | locus YHR094C, strain hxt1, stronger effect = lower value 0.975 | locus YHR129C, strain ARP1, stronger effect = lower value 0.982 | locus YHR142W, strain chs7, stronger effect = lower value 0.955 | locus YHR200W, strain rpn10, stronger effect = lower value 0.993 | locus YIL066C, strain RNR3, stronger effect = lower value 0.988 | locus YIL073C, strain SPO22, stronger effect = lower value 0.931 | locus YIL125W, strain kgd1, stronger effect = lower value 0.974 | locus YIR030C, strain dcg1, stronger effect = lower value 0.988 | locus YJL092W, strain hpr5, stronger effect = lower value 0.985 | locus YJL095W, strain BCK1 (second series), stronger effect = lower value 0.981 | locus YJL095W, strain BCK1, stronger effect = lower value 0.962 and 1 | locus YJL115W, strain asf1, stronger effect = lower value 0.958 | locus YJL129C, strain trk1, stronger effect = lower value 0.969 | locus YJL134W, strain LCB3, stronger effect = lower value 0.99 | locus YJL154C, strain vps35, stronger effect = lower value 0.986 | locus YJL164C, strain tpk1, stronger effect = lower value 0.993 | locus YJL166W, strain qcr8, stronger effect = lower value 0.965 | locus YJL168C, strain set2, stronger effect = lower value 0.983 | locus YJL187C, strain SWE1 (second series), stronger effect = lower value 0.977 | locus YJR066W, strain TOR1, stronger effect = lower value 0.934 | locus YJR075W, strain HOC1, stronger effect = lower value 0.988 | locus YKL009W, strain mrt4, stronger effect = lower value 0.983 | locus YKL068W, stronger effect = lower value 0.981 | locus YKL085W, strain MDH1 (second series), stronger effect = lower value 0.988 | locus YKL085W, strain MDH1, stronger effect = lower value 0.988 | locus YKL160W, strain elf1, stronger effect = lower value 0.964 | locus YKR001C, strain vps1, stronger effect = lower value 0.992 | locus YKR026C, strain gcn3, stronger effect = lower value 1 | locus YKR091W, strain srl3, stronger effect = lower value 0.964 | locus YLL001W, strain dnm1, stronger effect = lower value 1.01 | locus YLL026W, stronger effect = lower value 0.977 | locus YLL041C, strain sdh2, stronger effect = lower value 0.992 | locus YLR027C, strain aat2, stronger effect = lower value 0.965 | locus YLR039C, strain RIC1, stronger effect = lower value 0.994 | locus YLR058C, strain SHM2, stronger effect = lower value 0.982 | locus YLR102C, strain apc9, stronger effect = lower value 0.972 | locus YLR113W, strain HOG1, stronger effect = lower value 0.976 | locus YLR221C, strain rsa3, stronger effect = lower value 1.01 | locus YLR258W, strain gsy2, stronger effect = lower value 0.961 | locus YLR262C, strain YPT6 (second series), stronger effect = lower value 0.974 | locus YLR268W, strain sec22, stronger effect = lower value 0.984 | locus YLR320W, strain mms22, stronger effect = lower value 1.03 | locus YLR342W, strain FKS1 (second series), stronger effect = lower value 1.03 | locus YLR342W, strain FKS1, stronger effect = lower value 0.975 | locus YLR357W, strain rsc2, stronger effect = lower value 0.964 | locus YLR370C, strain arc18, stronger effect = lower value 0.973 | locus YLR371W, strain rom2, stronger effect = lower value 0.992 | locus YLR384C, strain iki3, stronger effect = lower value 0.983 | locus YLR418C, strain cdc73, stronger effect = lower value 1.02 | locus YML016C, strain PPZ1, stronger effect = lower value 1.01 | locus YML032C, strain rad52, stronger effect = lower value 0.996 | locus YML120C, strain ndi1, stronger effect = lower value 0.989 | locus YML124C, strain tub3, stronger effect = lower value 0.982 | locus YMR058W, strain fet3, stronger effect = lower value 0.979 | locus YMR078C, strain ctf18, stronger effect = lower value 0.986 | locus YMR125W, strain sto1, stronger effect = lower value 0.986 | locus YMR129W, stronger effect = lower value 0.975 | locus YMR205C, strain PFK2, stronger effect = lower value 1 | locus YMR223W, strain ubp8, stronger effect = lower value 0.981 | locus YMR231W, strain pep5, stronger effect = lower value 0.989 | locus YMR263W, strain SAP30, stronger effect = lower value 0.979 | locus YMR307W, strain GAS1, stronger effect = lower value 1.06 | locus YNL067W, strain RPL9B, stronger effect = lower value 0.967 | locus YNL071W, strain lat1, stronger effect = lower value 1 | locus YNL153C, strain GIM3, stronger effect = lower value 0.973 | locus YNL183C, strain NPR1, stronger effect = lower value 0.956 | locus YNL209W, strain ssb2, stronger effect = lower value 1 | locus YNL233W, strain BNI4, stronger effect = lower value 0.989 | locus YNL248C, strain rpa49, stronger effect = lower value 0.955 | locus YNL250W, strain rad50, stronger effect = lower value 0.969 | locus YNL271C, strain bni1, stronger effect = lower value 0.994 | locus YNL298W, strain CLA4, stronger effect = lower value 0.973 | locus YNL307C, strain MCK1, stronger effect = lower value 0.974 | locus YNL322C, strain KRE1 (second series), stronger effect = lower value 0.98 | locus YNR049C, strain mso1, stronger effect = lower value 0.966 | locus YNR052C, strain pop2, stronger effect = lower value 0.976 | locus YOL006C, strain TOP1, stronger effect = lower value 1.06 | locus YOL012C, strain htz1 0.635 | locus YOL147C, strain pex11, stronger effect = lower value 0.965 | locus YOR001W, strain rrp6, stronger effect = lower value 1.03 | locus YOR061W, strain CKA2, stronger effect = lower value 0.997 | locus YOR069W, strain VPS5, stronger effect = lower value 0.99 | locus YOR070C, strain gyp1, stronger effect = lower value 0.993 | locus YOR080W, strain dia2, stronger effect = lower value 0.974 | locus YOR083W, strain WHI5, stronger effect = lower value 0.974 | locus YOR106W, strain vam3, stronger effect = lower value 0.963 | locus YOR136W, strain idh2, stronger effect = lower value 0.981 | locus YOR144C, strain elg1, stronger effect = lower value 0.982 | locus YOR184W, strain ser1, stronger effect = lower value 1.01 | locus YOR231W, strain MKK1, stronger effect = lower value 0.988 | locus YOR265W, strain rbl2, stronger effect = lower value 0.968 | locus YOR270C, strain vph1, stronger effect = lower value 0.999 | locus YOR290C, strain snf2, stronger effect = lower value 0.96 | locus YOR316C, strain cot1, stronger effect = lower value 0.97 | locus YPL051W, strain arl3, stronger effect = lower value 0.977 | locus YPL078C, strain atp4, stronger effect = lower value 0.979 | locus YPL106C, strain sse1, stronger effect = lower value 0.986 | locus YPL240C, strain hsp82, stronger effect = lower value 0.982 | locus YPL241C, strain CIN2, stronger effect = lower value 0.994 | locus YPL256C, strain CLN2, stronger effect = lower value 0.993 | locus YPR119W, strain clb2, stronger effect = lower value 0.995 | locus YPR141C, strain kar3, stronger effect = lower value 0.97 | locus YPR163C, strain tif3, stronger effect = lower value 0.962 | locus YPR167C, strain met16, stronger effect = lower value 0.988 | strain wtn01, stronger effect = lower value 0.985
